This is a sample that favours compounds with a hit; in the whole collection about 22% have one here.
Shiga toxin inh: blocks Shiga toxin action in Vero cells; Vero cells, Shiga toxin protein synthesis inhibition reporter; inhibition, % at 38.7 µM; actives 9.2% (n = 290,000); AID 2315; in the data active = inhibition mostly above about 28%, no sharp cut-off; inactive = mostly below about 43%
LmPK inhibitor: inhibitors of Leishmania mexicana pyruvate kinase; purified LmPK, Kinase-Glo ATP luminescence, 1 h; Potency, µM (doses to about 57.5 µM), most hits filed as inhibitors; actives 0.37% (n = 290,000); AID 1721
Target sequence (Q27686 whole entry, looked up): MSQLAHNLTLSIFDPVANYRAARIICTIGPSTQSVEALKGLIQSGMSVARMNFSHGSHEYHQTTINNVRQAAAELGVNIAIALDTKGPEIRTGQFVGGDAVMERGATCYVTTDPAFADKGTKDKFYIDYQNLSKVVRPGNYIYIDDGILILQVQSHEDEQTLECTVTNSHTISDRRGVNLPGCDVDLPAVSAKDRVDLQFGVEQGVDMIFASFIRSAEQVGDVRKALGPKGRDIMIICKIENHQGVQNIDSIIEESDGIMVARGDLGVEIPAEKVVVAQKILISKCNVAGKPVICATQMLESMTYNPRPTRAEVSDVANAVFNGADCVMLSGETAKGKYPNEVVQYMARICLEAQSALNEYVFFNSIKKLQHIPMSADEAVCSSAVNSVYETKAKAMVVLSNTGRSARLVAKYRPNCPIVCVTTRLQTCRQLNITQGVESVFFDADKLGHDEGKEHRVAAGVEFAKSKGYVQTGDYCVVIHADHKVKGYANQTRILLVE
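0.1 nM LmPK, 0.5 mM PEP, 0.1 mM ADP; 50 mM imidazole pH 7.2, 7 mM MgCl2, 50 mM KCl; 1 h RT. Kinase-Glo luminescence readout, normalized to no-enzyme (full inhibition) and uninhibited wells.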
Pf growth 96h: P. falciparum growth inhibition at 96 hour, primary screen for plastid delayed-death inhibitors. AID 504834. P. falciparum luciferase reporter growth, 96 h. actives 6.9% (n = 320,000). Potency, µM (highest dose often 28.7 µM), usual class: inhibitors
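Cell-based qHTS: luciferase-tagged P. falciparum in erythrocytes (2% hematocrit, 0.05% parasitemia final) incubated with compounds for 96 hours, 37 C, 5% CO2; luciferase detection reagent then added and luminescence measured.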
CHX counter: affects cycloheximide protein synthesis inhibition readout, counter-screen. cell reporter, cycloheximide protein synthesis inhibition counterscreen. max response, %. actives 12% (n = 300,000). AID 2314; in the data active = max response mostly above about 13%, no sharp cut-off; inactive = mostly below about 14%; note: read at 38.3 µM for the half of the compounds with a filed dose
Pf growth 48h: inhibits P. falciparum growth in the first generation, 48 h | P. falciparum luciferase growth in erythrocytes, 48 h | Potency, µM (top dose mostly 28.7 µM), usual class: inhibitors | actives 5.9% (n = 310,000)
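Parasite viability was followed by luminescence of a genomically integrated firefly luciferase. Cultures held 0.1% parasitemia at 2% hematocrit (final), incubated under 5% CO2 at 37 C.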
Large screens that a line does not name were inactive. Unless noted, calls come from the whole dose curve; as a rule, active = well fitted inhibition curve with a large enough effect; inconclusive = small, poorly fitted or top-dose-only effect, or another doubt; inactive = no such curve, though single readings can be large or run the other way.

O=S(=O)(c1ccc(F)cc1)N1CCN(CC(O)COc2ccccc2F)CC1 (stereo not given)	none
CN(CCOc1ccccc1)C(=S)Nc1ccc(OC(F)F)cc1	none
CC1CCN(Cc2cc(=O)oc3ccc(C(C)C)cc23)CC1	Pf growth 96h 1.85µM, Pf growth 48h 3.29µM
CCN1CCN(c2ccc(S(=O)(=O)N3CCCCC3)cc2NC(=O)c2cc3ccccc3o2)CC1	Pf growth 96h 2.08µM, Pf growth 48h 4.15µM (no result: Shiga toxin inh, LmPK inhibitor, CHX counter)
COc1ccc(C(=O)Nc2ccc(NC(=O)c3ccccc3OC)nc2)cc1	none
Cc1nn(-c2ccccc2)c(N2CCCC2)c1/C=N/NC(=S)Nc1ccccc1F	Shiga toxin inh 98.1, Pf growth 96h inconclusive, CHX counter 72.4, Pf growth 48h 10.4µM
Cc1nn(C)c(-c2n[nH]c(=S)n2-c2ccccc2)c1Cl	Shiga toxin inh active
CCOc1ccccc1N1CC(C(=O)N(CC)CC(=O)Nc2ccc3c(c2)OCCO3)CC1=O (stereo not given)	Pf growth 48h inconclusive (no result: Shiga toxin inh, LmPK inhibitor, CHX counter)
CC(C)(Oc1ccc(Cl)cc1)C(=O)NC1CC1	Pf growth 48h inconclusive (no result: Shiga toxin inh, LmPK inhibitor, CHX counter)
Cc1cc(NC(=O)COC(=O)c2c(C)nn(Cc3ccccc3)c2C)no1	Pf growth 96h inconclusive (no result: Pf growth 48h)
COc1ccc(CCC(=O)Nc2cc(S(=O)(=O)N3CCCCC3)ccc2N(C)C)cc1	Pf growth 96h inconclusive, Pf growth 48h 10.4µM (no result: Shiga toxin inh, LmPK inhibitor, CHX counter)
Cc1onc(-c2c(F)cccc2Cl)c1C(O)c1ccc(F)cc1 (stereo not given)	none
Brc1ccc(-[n+]2c(-c3ccccc3)cc(-c3ccccc3)cc2-c2ccccc2)cc1	Pf growth 96h 0.828µM, Pf growth 48h 1.85µM (no result: Shiga toxin inh, LmPK inhibitor, CHX counter)
COc1ccc(-n2nnnc2SCC(=O)NCCc2ccc(OC)c(OC)c2)cc1	Pf growth 96h 5.22µM
COc1ccc(S(=O)(=O)N2CCOC2CNC(=O)C(=O)NCCc2ccc(S(N)(=O)=O)cc2)cc1 (stereo not given)	Pf growth 96h inconclusive
CS(=O)(=O)N1N=C(c2ccco2)CC1c1cccc([N+](=O)[O-])c1 (stereo not given)	none
O=C(Nc1ccc(N2CCN(Cc3ccccc3Cl)CC2)cc1)c1cccnc1	Pf growth 48h inconclusive
CC(C)[C@H](NC(=O)c1cc2cc(Cl)ccc2n1C)C(=O)N[C@@H](C(=O)O)c1ccccc1	none
O=C(C1CC1)N(Cc1ccco1)c1nc(-c2ccccc2)cs1	Pf growth 96h inconclusive, CHX counter 8.3, Pf growth 48h inconclusive
COc1ccc2c(c1OC)C(=O)OC2C1c2c(cc3c(c2OC)OCO3)CCN1C (stereo not given)	Pf growth 96h 13.1µM, Pf growth 48h inconclusive
COc1cc(C=C(c2nc3ccccc3s2)c2nc3ccccc3s2)cc(OC)c1O	Pf growth 96h inconclusive, CHX counter 17, Pf growth 48h inconclusive
Cc1ccccc1CN(C)Cc1cc(=O)oc2c(C)c(C)ccc12	Pf growth 96h inconclusive, CHX counter 23, Pf growth 48h inconclusive
Cc1cc(Cl)c2oc(C(=O)N(CCO)Cc3ccccc3)c(C)c2c1	Shiga toxin inh 64, Pf growth 96h inconclusive, CHX counter 21, Pf growth 48h inconclusive
Cc1noc(NS(=O)(=O)c2ccc(NC(=O)c3cc(-c4ccccc4Cl)nc4ccccc34)cc2)c1C	Pf growth 96h inconclusive
O=C(Nc1nnc(CCc2ccccc2)s1)c1ccccc1	Shiga toxin inh 46, Pf growth 96h inconclusive, CHX counter 14
COc1ccc(/C=C2/SC(=S)N(CCCC(=O)Nc3ccc(O)cc3)C2=O)cc1OC	Pf growth 96h 11.7µM
CCOC(=O)c1c(C)nc2sc3c(=O)n(-c4ccc(C(C)=O)cc4)nnc3c2c1-c1ccc(OC)cc1	Pf growth 48h inconclusive
CC(=O)NC(c1ccco1)c1cc(Cl)c2ccccc2c1O (stereo not given)	none (no result: Shiga toxin inh, LmPK inhibitor, CHX counter)
CCOc1ccc(-n2nnnc2-c2nc3ccccc3s2)cc1	Shiga toxin inh 137.9, Pf growth 96h inconclusive, CHX counter 60.1
COC(=O)N/N=C/c1cc(N=Nc2ccccc2Cl)ccc1O	Pf growth 96h 7.38µM, Pf growth 48h inconclusive
O=C(Nc1nc2ccc(F)cc2s1)C1CCCO1 (stereo not given)	Shiga toxin inh 94, CHX counter 26
CCOc1ccc(CN(C)C(=O)CCN2C(=O)c3ccccc3C2=O)cc1OC	none
Cc1cc(C(=O)CN2C(=O)NC(C)(CC(C)C)C2=O)c(C)n1-c1ccc2c(c1)OCO2 (stereo not given)	Pf growth 96h 4.15µM, Pf growth 48h inconclusive
O=C1c2sc3nc4ccccc4n3c2C(=O)N1c1ccccc1Cl	Shiga toxin inh 116.3, CHX counter 20.5, Pf growth 48h inconclusive (no result: Pf growth 96h)

High-throughput results: PubChem BioAssay, National Center for Advancing Translational Sciences (NCATS)
